“And” between values parts separate entries of the source, which are not always exact repeats. Equal entries are not always repeated. Records with an inconclusive call do not appear. A structure can be active in one record and inactive in another. The source made the active and inactive calls. Unless noted, calls follow the shape of the dose curve; as a rule, active = well fitted curve in the direction sought with a large enough effect in the repeat runs; inconclusive = weak or mixed curves; inactive = no such curve, though single readings can be large; an effect the other way counts as inactive or inconclusive.

A short description of assay [1]: qHTS assay to identify small molecule antagonists of the glucocorticoid receptor (GR) signaling pathway - cell viability counter screen (AID 720693). Also: nearly all actives have a fitted effect of over 55% in size.
The nature of assay [2]: qHTS assay for identifying genotoxic compounds that show differential cytotoxicity against isogenic chicken DT40 cell lines with known DNA damage response pathways - wild type cell line (AID 743012). Also: nearly all actives have a fitted effect of over 60% in size. The gist of the method: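 Quantitative HTS on parental DT40 cells: 40 h compound treatment at 37 C/5% CO2, with viability then determined by CellTiter-Glo luminescence. Values serve as the DNA repair-proficient reference for differential cytotoxicity.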

The nature of assay [3]: qHTS assay for identifying genotoxic compounds that show differential cytotoxicity against isogenic chicken DT40 cell lines with known DNA damage response pathways - Rad54/Ku70 mutant cell line (AID 743015). Also: nearly all actives have a fitted effect of over 60% in size. Also: potency is read from the fitted curve at half-maximal effect.
The nature of assay [4]: qHTS assay to identify small molecule antagonists of the androgen receptor (AR) signaling pathway - cell viability counter screen (AID 743033; also: nearly all actives have a fitted effect of over 45% in size).
Assay [5] deals with Androgen receptor (Homo sapiens) (UniProt P10275). The experiment in a line: qHTS assay to identify small molecule antagonists of the androgen receptor (AR) signaling pathway (AID 743035; active = well fitted inhibition curve with a large enough effect in the signal ratio in the repeat runs, not every such curve was filed as active; the % refers to the signal ratio). The gist of the method: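 Cell line: GeneBLAzer AR-UAS-bla GripTite (HEK293). Stimulus: R1881 added after compound. Exposure: 16 h, 37C, 5% CO2. Readout: LiveBLAzer B/G FRET fluorescence after 2 h at room temperature.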

Assay [6] shares this target. The assay can be described thus: qHTS assay to identify small molecule agonists of the androgen receptor (AR) signaling pathway (AID 743036; active = well fitted activation curve with a large enough effect in the signal ratio in the repeat runs, with a control signal flat, not every such curve was filed as active; the % refers to the signal ratio). The gist of the method:
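AR-UAS-bla HEK293 cells, plated 4 h before dosing, were treated with compound for 16 h at 37C. beta-Lactamase reporter read after 2 h with LiveBLAzer B/G FRET substrate at room temperature.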

For assay [7] the target is unchanged. The experiment in a line: qHTS assay to identify small molecule agonists of the androgen receptor (AR) signaling pathway using the MDA cell line (AID 743040; also: nearly all actives have a fitted effect of over 20% in size). Summed up:
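Human breast carcinoma MDA-kb2 reporter cells (MMTV-luc, AR/GR elements) were treated for 16 h at 37C in 0% CO2 following a 5 h settling period. Signal was quantified by ONE-Glo luminescence.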

The nature of assay [8]: qHTS assay to identify small molecule antagonists of the androgen receptor (AR) signaling pathway using the MDA cell line - cell viability counter screen (AID 743041; also: nearly all actives have a fitted effect of over 45% in size). The gist of the method: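 Same-well cytotoxicity was assessed by CellTiter-Fluor in MDA-kb2 AR-luc cells after 16 h of compound treatment under R1881 agonism.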
In assay [9] the target is Androgen receptor (Homo sapiens) (UniProt P10275). The experiment in a line: qHTS assay to identify small molecule antagonists of the androgen receptor (AR) signaling pathway using the MDA cell line (AID 743042; also: nearly all actives have a fitted effect of over 55% in size). The gist of the method:
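MDA-kb2 breast carcinoma cells carrying MMTV-luciferase (AR/GR responsive) were co-treated with compounds and the agonist R1881 for 16 h at 37C. Inhibition read as ONE-Glo luminescence; CellTiter-Fluor fluorescence measured in parallel for cytotoxicity.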

Assay [10] can be described thus: qHTS assay to identify small molecule antagonists of the thyroid receptor (TR) signaling pathway - cell viability counter screen (AID 743064). Also: nearly all actives have a fitted effect of over 50% in size. Summed up:
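GH3.TRE-Luc rat pituitary cells dosed after 4 hr plating, co-stimulated with T3 at 1 nM final, incubated 23.5 h at 37 C. Viability measured in the same wells by CellTiter-Fluor fluorescence after 30 min further at 37 C.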

Assay [11] has as its target Estrogen receptor (Homo sapiens) (UniProt P03372). The assay can be described thus: qHTS assay to identify small molecule antagonists of the estrogen receptor alpha (ER-alpha) signaling pathway (AID 743069; active = well fitted curve in the direction sought with a large enough effect in the signal ratio in the repeat runs, not every such curve was filed as active; the % refers to the signal ratio). The gist of the method:
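Reporter cells (ER-alpha-bla, HEK293 background) are conditioned overnight in stripped-serum medium (2% charcoal-stripped FBS). Compound and 17beta-estradiol exposure runs 18 hr at 37C, 5% CO2.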

The nature of assay [12]: qHTS assay to identify small molecule antagonists of the estrogen receptor alpha (ER-alpha) signaling pathway - cell viability counter screen (AID 743074; calls by dose curve;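 also: HEK293 cells carrying ER-alpha-UAS-bla reporter stimulated with 17beta-estradiol; nearly all actives have a fitted effect of over 45% in size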).
The target of assay [13] is Estrogen receptor (Homo sapiens) (UniProt P03372). The assay can be described thus: qHTS assay to identify small molecule agonists of the estrogen receptor alpha (ER-alpha) signaling pathway (AID 743075; calls by dose curve;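 also: HEK293 GripTite cells with ER-alpha and UAS-driven beta-lactamase reporter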).
Assay [14] has the same target. The assay can be described thus: qHTS assay to identify small molecule agonists of the estrogen receptor alpha (ER-alpha) signaling pathway using the BG1 cell line (AID 743079). Also: nearly all actives have a fitted effect of over 20% in size.
Assay [15] is described as follows: qHTS assay to identify small molecule antagonists of the estrogen receptor alpha (ER-alpha) signaling pathway using the BG1 cell line (AID 743080; calls by dose curve;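 also: BG1 cells stimulated with 17beta-estradiol alongside compound; series mostly up to about 70 µM; nearly all actives have a fitted effect of over 25% in size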). The gist of the method:
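Luminescence from a 4×ERE-luciferase reporter in BG1-Luc-4E2 cells served as read-out. Cells, pre-cultured 5 days in stripped-serum phenol-red-free medium, were exposed to compound with 17beta-estradiol co-stimulation for 21.5 h at 37 C.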

Assay [16] can be described thus: qHTS assay to identify small molecule antagonists of the estrogen receptor alpha (ER-alpha) signaling pathway using the BG1 cell line - cell viability counter screen (AID 743081).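 Also: compound given together with 17beta-estradiol as the ER stimulus; series mostly up to about 70 µM; nearly all actives have a fitted effect of over 45% in size.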
Assay [17] addresses Aromatase (Homo sapiens) (UniProt P11511). The experiment in a line: qHTS assay to identify aromatase inhibitors (AID 743083). Also: series mostly up to about 70 µM; nearly all actives have a fitted effect of over 55% in size.
Assay [18] is described as follows: qHTS assay to identify small molecule antagonists of the thyroid receptor (TR) signaling pathway (AID 743065). Also: series mostly up to about 70 µM; nearly all actives have a fitted effect of over 55% in size. Summed up: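 GH3.TRE-Luc rat pituitary cells (two TREs driving luciferase) were dosed with compound, then stimulated with 1 nM T3 (final) for 23.5 h at 37 C. ONE-Glo luminescence was the read-out, with CellTiter-Fluor fluorescence as the cytotoxicity counter-screen.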

Assay [19] relates to thyroid hormone receptor (rat, GH3 cells). The experiment in a line: qHTS assay to identify small molecule agonists of the thyroid receptor (TR) signaling pathway (AID 743066; calls by dose curve).
The nature of assay [20]: qHTS assay for identifying genotoxic compounds that show differential cytotoxicity against isogenic chicken DT40 cell lines with known DNA damage response pathways - Rev3 mutant cell line (AID 743014). Also: nearly all actives have a fitted effect of over 55% in size.

Sequence of Estrogen receptor (Homo sapiens) (P03372 whole entry, looked up): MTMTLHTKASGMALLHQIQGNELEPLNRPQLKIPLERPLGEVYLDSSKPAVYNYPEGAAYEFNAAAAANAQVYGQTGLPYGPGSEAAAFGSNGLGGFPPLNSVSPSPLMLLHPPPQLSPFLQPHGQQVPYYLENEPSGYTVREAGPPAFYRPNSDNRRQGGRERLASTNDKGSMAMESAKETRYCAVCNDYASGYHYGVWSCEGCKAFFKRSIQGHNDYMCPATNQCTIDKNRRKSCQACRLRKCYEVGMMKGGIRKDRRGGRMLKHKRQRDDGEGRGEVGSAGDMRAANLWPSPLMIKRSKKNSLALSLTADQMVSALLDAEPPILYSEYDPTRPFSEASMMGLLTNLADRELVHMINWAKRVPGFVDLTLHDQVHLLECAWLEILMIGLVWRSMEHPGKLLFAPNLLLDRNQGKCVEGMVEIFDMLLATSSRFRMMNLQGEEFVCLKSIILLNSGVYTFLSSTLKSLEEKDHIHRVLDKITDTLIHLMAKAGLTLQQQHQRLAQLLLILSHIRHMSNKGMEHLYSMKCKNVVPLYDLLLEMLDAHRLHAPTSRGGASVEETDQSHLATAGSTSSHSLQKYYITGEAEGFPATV
Sequence of Androgen receptor (Homo sapiens) (P10275 whole entry, looked up): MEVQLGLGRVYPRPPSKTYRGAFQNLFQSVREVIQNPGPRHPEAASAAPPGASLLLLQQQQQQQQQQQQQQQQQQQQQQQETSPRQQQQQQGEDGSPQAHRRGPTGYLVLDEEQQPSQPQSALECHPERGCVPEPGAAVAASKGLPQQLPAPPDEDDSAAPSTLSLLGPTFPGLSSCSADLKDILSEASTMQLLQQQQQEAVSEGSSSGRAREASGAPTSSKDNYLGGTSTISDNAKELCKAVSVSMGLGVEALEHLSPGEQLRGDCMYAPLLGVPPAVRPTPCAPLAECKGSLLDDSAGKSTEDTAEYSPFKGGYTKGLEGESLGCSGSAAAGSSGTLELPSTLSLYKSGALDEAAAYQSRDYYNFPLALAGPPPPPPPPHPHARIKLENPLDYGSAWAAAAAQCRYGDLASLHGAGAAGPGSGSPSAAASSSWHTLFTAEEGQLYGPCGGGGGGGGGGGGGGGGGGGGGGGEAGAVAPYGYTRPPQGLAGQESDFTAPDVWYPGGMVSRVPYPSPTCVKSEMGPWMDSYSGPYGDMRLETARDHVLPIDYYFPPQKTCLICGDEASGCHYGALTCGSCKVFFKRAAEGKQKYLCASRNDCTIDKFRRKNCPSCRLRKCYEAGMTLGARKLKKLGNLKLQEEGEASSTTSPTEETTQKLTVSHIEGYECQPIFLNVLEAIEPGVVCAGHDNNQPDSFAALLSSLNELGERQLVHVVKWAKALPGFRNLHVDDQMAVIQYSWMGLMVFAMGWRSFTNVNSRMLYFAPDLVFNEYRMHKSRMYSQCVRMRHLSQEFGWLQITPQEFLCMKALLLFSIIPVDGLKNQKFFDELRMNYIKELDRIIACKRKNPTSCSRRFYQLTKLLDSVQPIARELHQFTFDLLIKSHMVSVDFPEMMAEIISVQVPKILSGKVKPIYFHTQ
Sequence of Aromatase (Homo sapiens) (P11511 whole entry, looked up): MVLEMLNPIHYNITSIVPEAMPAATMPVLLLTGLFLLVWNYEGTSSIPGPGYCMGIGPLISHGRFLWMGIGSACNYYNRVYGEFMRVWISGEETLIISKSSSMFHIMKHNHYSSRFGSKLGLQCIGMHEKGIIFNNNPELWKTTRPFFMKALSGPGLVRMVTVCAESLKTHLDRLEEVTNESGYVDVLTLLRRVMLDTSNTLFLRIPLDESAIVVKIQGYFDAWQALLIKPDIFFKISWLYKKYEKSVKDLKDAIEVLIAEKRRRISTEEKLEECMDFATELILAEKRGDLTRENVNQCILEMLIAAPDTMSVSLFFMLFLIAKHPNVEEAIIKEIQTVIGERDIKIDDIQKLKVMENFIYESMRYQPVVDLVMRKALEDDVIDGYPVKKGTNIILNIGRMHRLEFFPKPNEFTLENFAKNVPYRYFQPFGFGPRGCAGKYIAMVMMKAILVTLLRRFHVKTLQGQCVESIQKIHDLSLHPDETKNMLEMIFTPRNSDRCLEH

For `CC(C)(C)C(=O)CCl`, the Potency entry in assay [1], in [2], in assay [3], in assay [5], in assay [9] and in [10] was “inactive” throughout. For the same compound, the Potency entry in [11], in assay [14] and in assay [17] was “inactive” each time. The compound was called inactive in assay [4], in assay [6], in [7], in [8], in [12] and in assay [13]. The outcome in assay [15] and in assay [16] was inactive.
Turning to `CCNc1nc(Cl)nc(NC(C)C)n1`, the Potency entry in assay [1], in [2], in assay [3], in assay [10], in assay [18] and in assay [19] was “inactive” in each case. In addition, the Potency result in assay [11], in assay [14] and in assay [17] was “inactive” in each case. Further, the outcome in [4], in [8], in assay [12], in [13], in assay [15] and in assay [16] was inactive.
As for `Cc1cccc(C)c1N`, the Potency result in assay [1], in [2], in [20], in [3], in assay [18] and in assay [19] was “inactive” throughout. For the same compound, the Potency result in assay [11], in [14] and in assay [17] was “inactive” in each case. Also, the compound was classed as inactive in [8], in [12], in assay [13], in assay [15] and in [16].
On to `OCC(O)CCl` (stereo not drawn), for which the Potency entry in [1], in assay [2], in assay [20], in assay [3], in assay [10] and in [18] was “inactive” each time. The Potency result in [19], in assay [11], in [14] and in [17] was “inactive” each time. Also, the call in [8], in [12], in assay [13], in assay [15] and in assay [16] was inactive.
Take `C=CCN=C=S`: the Potency result in [1], in [2], in [3], in [10], in [18] and in [19] was “inactive” in each case. Further, the Potency entry in assay [11], in [14] and in assay [17] was “inactive” in each case. Also, the compound was classed as inactive in assay [4], in assay [8], in assay [12], in [13], in assay [15] and in assay [16].
On to `Clc1cnc(Oc2ccc(Oc3ncc(Cl)cc3Cl)cc2)c(Cl)c1`, for which the Potency result in assay [1], in assay [2], in [20], in assay [10], in assay [18] and in assay [19] was “inactive” throughout. In [17], the Potency result is “inactive”. In addition, in assay [3], the Potency entry is “inactive and 30.6 µM (active)”. For the same compound, the outcome in assay [8], in assay [12] and in assay [16] was inactive.
Take `N#Cc1cccc(C#N)c1`: the Potency entry in [1], in [2], in [20], in assay [3], in assay [10] and in [18] was “inactive” in each case. Further, the Potency result in assay [19] and in assay [17] was “inactive” throughout. For the same compound, the compound was called inactive in assay [8], in assay [12] and in assay [16].
As for `CCCOC(=O)c1ccccc1C(=O)OCCC`, the Potency entry in assay [1], in assay [2], in assay [3], in assay [10], in assay [18] and in [19] was “inactive” throughout. The Potency entry in assay [11], in [14] and in assay [17] was “inactive” throughout. Besides, the outcome in assay [4], in assay [8], in [12], in assay [13], in [15] and in assay [16] was inactive.
For `Sc1ccccc1`, the Potency result in [1], in [2], in assay [3], in assay [10], in assay [18] and in [19] was “inactive” throughout. Moreover, the Potency entry in assay [11], in assay [14] and in assay [17] was “inactive” each time. For the same compound, the outcome in assay [4], in assay [8], in assay [12], in [13], in assay [15] and in [16] was inactive.

(Values after PubChem BioAssay (Tox21).)
